This note sets out measurements from PubChem BioAssay AID720697 (Broad Institute, 2013).

Results with a measured potency or affinity are listed apart. Inconclusive results are not listed. The source made the active and inactive calls.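 How the source made its calls: active means signal loss with fitted half-maximal concentration at or below twice the top valid tested dose in every test run; inconclusive means runs disagree, flat 30 to 70% signal loss, or poor fit; inactive means all runs flat, opposite direction, or potency beyond limit.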

A short description of this assay: HEK293T cytotoxicity, dose response, cytotoxicity control for miR-122 modulator project, cell-based, inhibitor set, cherry-pick, set 2 (AID 720697). Particulars: HEK293T viability, CellTiter-Glo luminescence, 48 h; series mostly up to 26 µM.
As to `Nc1ccc(Oc2ccc(Br)cc2)cc1`, the compound was called inactive.

In the case of `COc1ccc2[nH]c(=O)c(COC(=O)c3ccco3)cc2c1`, the compound was called inactive.

`CN1C(=O)c2cc(NC(=O)c3cc(F)cc(F)c3)ccc2OC[C@@H]2O[C@@H](CC(=O)O)CC[C@@H]21`: the result was inactive.

In the case of `Cc1cc(C(=O)Nc2cccc(O)c2)co1`, the result was inactive.

As for `CN1C(=O)c2cc(NC(=O)c3cccs3)ccc2OC[C@@H]2O[C@@H](CC(=O)N3CCOCC3)CC[C@H]21`, the call was inactive.

Turning to `C/C=C/c1ccc([C@@H]2[C@@H](CNC(=O)c3ccncc3)N(C(=O)CC)[C@H]2CO)cc1`, the call was inactive.

Consider `COc1cccc(-c2ccc3c(c2)O[C@H](CN(C)C(=O)C2CCOCC2)[C@H](C)CN([C@H](C)CO)S3(=O)=O)c1`, for which the result was inactive.

For `C[C@H]1CN([C@@H](C)CO)C(=O)c2cc(-c3ccc(C#N)cc3)cnc2O[C@H]1CN(C)C(=O)Nc1ccc(C(F)(F)F)cc1`, the compound was called inactive.

Regarding `CC(C)Oc1ccc(C(CCN)C2CCCCC2)cc1` (stereo not given), the compound was called inactive.

As for `N#Cc1cccc(NC(=O)Nc2cccs2)c1`, the compound was classed as inactive.

In the case of `O=C(NC[C@H]1N[C@H](CO)[C@@H]1c1ccc(-c2ccccc2F)cc1)c1ccccc1`, the outcome was inactive.

`CCC(=O)N1[C@H](CO)[C@@H](c2ccccc2)[C@@H]1CN(CC)C(=O)c1cccc(F)c1`: the result was inactive.

For `CCOc1ccc(CCNC(=O)C2CCN(S(=O)(=O)N3CCC(C)CC3)CC2)cc1OCC`, the outcome was inactive.

As to `COCC(=O)Nc1ccc2c(c1)C(=O)N(C)[C@@H]1CC[C@H](CC(=O)NC3CCCC3)O[C@H]1CO2`, the compound was classed as inactive.

With `O=C(c1cccnc1)N1C[C@H]2[C@@H](c3ccccc31)[C@H](CO)N2C(=O)Nc1ccccc1`, the compound was called inactive.
